Reference: ChEMBL document CHEMBL1961873, “Compounds: GSK PKIS; Assays: Nanosyn kinase panel” (2012)

Legend:
[1] = target: Death-associated protein kinase 1 (Homo sapiens) (UniProt P53355); settings: at 1 µM;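 further: each value is a mean inhibition figure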
[2] = target: T1, Serine/threonine-protein kinase DCLK2 (Homo sapiens) (UniProt Q8N568); settings: at 0.1 µM
T1 sequence (whole entry): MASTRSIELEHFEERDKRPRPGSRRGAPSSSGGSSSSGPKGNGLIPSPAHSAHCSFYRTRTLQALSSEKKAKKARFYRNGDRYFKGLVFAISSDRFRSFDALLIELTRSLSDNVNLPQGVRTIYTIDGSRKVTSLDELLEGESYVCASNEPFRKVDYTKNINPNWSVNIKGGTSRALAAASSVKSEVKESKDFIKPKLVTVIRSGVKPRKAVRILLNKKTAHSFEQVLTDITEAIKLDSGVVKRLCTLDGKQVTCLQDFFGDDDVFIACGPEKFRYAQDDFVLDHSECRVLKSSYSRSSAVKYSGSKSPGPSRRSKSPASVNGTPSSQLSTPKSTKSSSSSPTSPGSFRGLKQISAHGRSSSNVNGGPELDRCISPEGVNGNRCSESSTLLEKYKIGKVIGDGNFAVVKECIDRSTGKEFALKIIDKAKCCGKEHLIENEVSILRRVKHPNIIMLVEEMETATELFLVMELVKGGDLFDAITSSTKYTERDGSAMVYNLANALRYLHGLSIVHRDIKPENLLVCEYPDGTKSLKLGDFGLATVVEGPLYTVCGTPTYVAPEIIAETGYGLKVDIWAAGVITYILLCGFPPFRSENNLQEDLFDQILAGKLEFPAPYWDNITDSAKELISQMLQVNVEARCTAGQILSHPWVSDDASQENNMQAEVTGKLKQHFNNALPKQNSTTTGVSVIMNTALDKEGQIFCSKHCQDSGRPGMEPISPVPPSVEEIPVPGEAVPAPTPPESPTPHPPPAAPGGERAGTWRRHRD

[3] = target: T1, Serine/threonine-protein kinase DCLK2 (Homo sapiens); settings: at 1 µM
[4] = target: MAP kinase-activated protein kinase 2 (Homo sapiens) (UniProt P49137); settings: at 0.1 µM
Sequence of MAP kinase-activated protein kinase 2 (Homo sapiens) (P49137 whole entry, looked up): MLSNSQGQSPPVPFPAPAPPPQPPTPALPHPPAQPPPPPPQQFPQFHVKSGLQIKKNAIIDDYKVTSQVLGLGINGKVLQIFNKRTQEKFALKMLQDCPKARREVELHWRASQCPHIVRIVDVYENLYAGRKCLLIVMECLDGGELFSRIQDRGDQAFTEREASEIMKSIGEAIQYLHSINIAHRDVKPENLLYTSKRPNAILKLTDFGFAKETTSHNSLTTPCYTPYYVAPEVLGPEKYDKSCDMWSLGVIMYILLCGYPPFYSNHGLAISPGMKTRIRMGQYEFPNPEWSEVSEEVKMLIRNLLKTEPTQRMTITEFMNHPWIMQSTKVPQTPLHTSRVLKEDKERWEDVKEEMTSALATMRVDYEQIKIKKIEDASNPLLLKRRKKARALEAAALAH

[5] = target: MAP kinase-activated protein kinase 2 (Homo sapiens) (UniProt P49137); settings: at 1 µM
[6] = target: MAP kinase-activated protein kinase 3 (Homo sapiens) (UniProt Q16644); settings: at 0.1 µM
Sequence of MAP kinase-activated protein kinase 3 (Homo sapiens) (Q16644 whole entry, looked up): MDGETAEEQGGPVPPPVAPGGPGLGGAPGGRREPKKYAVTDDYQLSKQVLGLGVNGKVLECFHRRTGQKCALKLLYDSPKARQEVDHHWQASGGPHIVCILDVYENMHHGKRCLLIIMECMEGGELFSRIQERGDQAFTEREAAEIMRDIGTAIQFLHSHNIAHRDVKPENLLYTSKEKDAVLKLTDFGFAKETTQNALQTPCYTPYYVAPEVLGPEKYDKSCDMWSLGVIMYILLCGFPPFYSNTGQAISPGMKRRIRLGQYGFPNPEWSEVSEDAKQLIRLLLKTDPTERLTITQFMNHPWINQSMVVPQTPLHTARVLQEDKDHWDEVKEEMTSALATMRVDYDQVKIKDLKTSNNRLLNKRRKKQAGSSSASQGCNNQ

[7] = target: MAP kinase-activated protein kinase 3 (Homo sapiens) (UniProt Q16644); settings: at 1 µM
[8] = target: Serine/threonine-protein kinase MARK1 (Homo sapiens) (UniProt Q9P0L2); settings: at 0.1 µM
[9] = target: Serine/threonine-protein kinase MARK1 (Homo sapiens) (UniProt Q9P0L2); settings: at 1 µM
[10] = target: MAP/microtubule affinity-regulating kinase 3 (Homo sapiens) (UniProt P27448); settings: at 0.1 µM
Sequence of MAP/microtubule affinity-regulating kinase 3 (Homo sapiens) (P27448 whole entry, looked up): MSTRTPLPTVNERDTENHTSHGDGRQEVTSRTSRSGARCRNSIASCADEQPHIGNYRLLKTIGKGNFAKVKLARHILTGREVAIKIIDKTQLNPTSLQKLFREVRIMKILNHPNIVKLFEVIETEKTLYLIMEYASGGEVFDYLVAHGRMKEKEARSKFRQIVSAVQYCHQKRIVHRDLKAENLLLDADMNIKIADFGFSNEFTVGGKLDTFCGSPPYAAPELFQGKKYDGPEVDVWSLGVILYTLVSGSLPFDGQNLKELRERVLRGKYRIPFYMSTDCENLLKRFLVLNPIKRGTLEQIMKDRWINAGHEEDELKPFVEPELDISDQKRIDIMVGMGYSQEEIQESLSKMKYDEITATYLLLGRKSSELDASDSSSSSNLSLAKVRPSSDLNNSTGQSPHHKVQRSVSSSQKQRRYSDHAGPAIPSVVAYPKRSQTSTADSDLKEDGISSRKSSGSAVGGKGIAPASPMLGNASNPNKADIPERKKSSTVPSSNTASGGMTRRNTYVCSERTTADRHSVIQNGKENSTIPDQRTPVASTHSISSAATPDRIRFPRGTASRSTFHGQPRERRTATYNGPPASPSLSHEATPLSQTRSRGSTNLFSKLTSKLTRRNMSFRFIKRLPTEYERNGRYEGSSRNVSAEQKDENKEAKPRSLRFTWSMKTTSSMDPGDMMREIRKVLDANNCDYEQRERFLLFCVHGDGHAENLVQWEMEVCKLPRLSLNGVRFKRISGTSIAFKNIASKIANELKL

[11] = target: MAP/microtubule affinity-regulating kinase 3 (Homo sapiens) (UniProt P27448); settings: at 1 µM
[12] = target: T2, MAP/microtubule affinity-regulating kinase 4 (Homo sapiens) (UniProt Q96L34); settings: at 0.1 µM
T2 sequence (whole entry): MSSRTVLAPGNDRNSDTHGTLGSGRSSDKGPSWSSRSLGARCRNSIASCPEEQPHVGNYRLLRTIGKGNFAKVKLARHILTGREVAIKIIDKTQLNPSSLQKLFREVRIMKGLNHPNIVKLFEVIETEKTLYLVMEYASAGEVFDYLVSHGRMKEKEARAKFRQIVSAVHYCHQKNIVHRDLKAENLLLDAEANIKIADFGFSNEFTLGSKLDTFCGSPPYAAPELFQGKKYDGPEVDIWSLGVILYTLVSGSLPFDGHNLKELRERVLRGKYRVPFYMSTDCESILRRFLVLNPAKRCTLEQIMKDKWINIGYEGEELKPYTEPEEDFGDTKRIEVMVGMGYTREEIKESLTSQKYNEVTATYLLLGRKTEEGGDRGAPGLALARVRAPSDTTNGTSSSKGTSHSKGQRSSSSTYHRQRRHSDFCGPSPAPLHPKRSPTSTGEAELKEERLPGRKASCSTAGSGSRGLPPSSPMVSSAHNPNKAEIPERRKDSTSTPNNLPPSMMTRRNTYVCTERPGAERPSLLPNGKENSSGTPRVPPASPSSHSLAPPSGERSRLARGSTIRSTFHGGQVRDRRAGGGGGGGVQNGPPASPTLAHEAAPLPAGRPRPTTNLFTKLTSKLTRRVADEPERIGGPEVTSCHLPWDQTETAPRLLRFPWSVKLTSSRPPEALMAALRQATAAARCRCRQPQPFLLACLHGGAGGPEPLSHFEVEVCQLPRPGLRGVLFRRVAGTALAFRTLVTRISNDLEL

[13] = target: T2, MAP/microtubule affinity-regulating kinase 4 (Homo sapiens); settings: at 1 µM
[14] = target: Maternal embryonic leucine zipper kinase (Homo sapiens) (UniProt Q14680); settings: at 0.1 µM
Sequence of Maternal embryonic leucine zipper kinase (Homo sapiens) (Q14680 whole entry, looked up): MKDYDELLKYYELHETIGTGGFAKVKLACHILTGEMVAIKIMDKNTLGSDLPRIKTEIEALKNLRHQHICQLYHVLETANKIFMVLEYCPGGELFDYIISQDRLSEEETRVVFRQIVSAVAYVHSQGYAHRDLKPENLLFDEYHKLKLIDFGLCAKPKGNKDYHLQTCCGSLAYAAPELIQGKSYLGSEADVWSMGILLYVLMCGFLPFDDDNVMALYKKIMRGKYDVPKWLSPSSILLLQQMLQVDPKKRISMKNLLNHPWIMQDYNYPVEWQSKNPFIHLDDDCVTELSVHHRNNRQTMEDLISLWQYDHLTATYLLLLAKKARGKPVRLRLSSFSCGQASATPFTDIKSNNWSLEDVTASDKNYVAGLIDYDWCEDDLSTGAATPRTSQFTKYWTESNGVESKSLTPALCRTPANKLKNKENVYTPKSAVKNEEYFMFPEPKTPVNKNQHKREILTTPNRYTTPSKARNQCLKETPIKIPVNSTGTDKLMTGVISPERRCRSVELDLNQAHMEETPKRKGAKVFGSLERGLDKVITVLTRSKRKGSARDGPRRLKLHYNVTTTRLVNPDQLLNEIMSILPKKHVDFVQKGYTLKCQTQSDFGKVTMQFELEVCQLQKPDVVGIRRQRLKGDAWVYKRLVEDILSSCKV

[15] = target: Maternal embryonic leucine zipper kinase (Homo sapiens) (UniProt Q14680); settings: at 1 µM
[16] = target: MAP kinase-interacting serine/threonine-protein kinase 1 (Homo sapiens) (UniProt Q9BUB5); settings: at 0.1 µM
Sequence of MAP kinase-interacting serine/threonine-protein kinase 1 (Homo sapiens) (Q9BUB5 whole entry, looked up): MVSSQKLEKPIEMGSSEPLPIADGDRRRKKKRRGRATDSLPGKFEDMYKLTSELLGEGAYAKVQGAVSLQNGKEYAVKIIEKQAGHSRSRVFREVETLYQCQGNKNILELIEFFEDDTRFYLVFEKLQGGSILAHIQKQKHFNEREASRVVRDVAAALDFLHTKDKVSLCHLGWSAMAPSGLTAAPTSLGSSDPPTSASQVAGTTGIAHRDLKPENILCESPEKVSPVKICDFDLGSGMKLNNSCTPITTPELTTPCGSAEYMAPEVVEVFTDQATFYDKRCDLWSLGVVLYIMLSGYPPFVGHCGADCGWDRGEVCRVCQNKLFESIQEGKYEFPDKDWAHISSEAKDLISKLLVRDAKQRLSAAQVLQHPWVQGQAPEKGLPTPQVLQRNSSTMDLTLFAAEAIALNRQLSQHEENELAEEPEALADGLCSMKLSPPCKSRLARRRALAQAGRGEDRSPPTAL

[17] = target: MAP kinase-interacting serine/threonine-protein kinase 1 (Homo sapiens) (UniProt Q9BUB5); settings: at 1 µM
[18] = target: MAP kinase-interacting serine/threonine-protein kinase 2 (Homo sapiens) (UniProt Q9HBH9); settings: at 0.1 µM
Sequence of MAP kinase-interacting serine/threonine-protein kinase 2 (Homo sapiens) (Q9HBH9 whole entry, looked up): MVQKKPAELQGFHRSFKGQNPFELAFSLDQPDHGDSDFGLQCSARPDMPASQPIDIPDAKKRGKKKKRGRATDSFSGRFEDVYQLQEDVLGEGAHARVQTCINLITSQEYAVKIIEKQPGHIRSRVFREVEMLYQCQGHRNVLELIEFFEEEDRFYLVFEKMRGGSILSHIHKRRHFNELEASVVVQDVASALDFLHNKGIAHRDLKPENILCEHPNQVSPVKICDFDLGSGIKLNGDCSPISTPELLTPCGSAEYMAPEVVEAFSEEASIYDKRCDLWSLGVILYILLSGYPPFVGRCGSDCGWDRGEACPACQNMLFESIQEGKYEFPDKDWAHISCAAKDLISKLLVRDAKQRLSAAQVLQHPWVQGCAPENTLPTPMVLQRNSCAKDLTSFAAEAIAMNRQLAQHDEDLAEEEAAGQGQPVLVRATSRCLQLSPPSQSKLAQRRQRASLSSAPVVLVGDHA

[19] = target: MAP kinase-interacting serine/threonine-protein kinase 2 (Homo sapiens) (UniProt Q9HBH9); settings: at 1 µM
[20] = target: Serine/threonine-protein kinase MARK2 (Homo sapiens) (UniProt Q7KZI7); settings: at 0.1 µM;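 further: mean percent inhibition of PAR-1Balpha kinase activity, reported from the GSK PKIS screen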

Sequence of Death-associated protein kinase 1 (Homo sapiens) (P53355 whole entry, looked up): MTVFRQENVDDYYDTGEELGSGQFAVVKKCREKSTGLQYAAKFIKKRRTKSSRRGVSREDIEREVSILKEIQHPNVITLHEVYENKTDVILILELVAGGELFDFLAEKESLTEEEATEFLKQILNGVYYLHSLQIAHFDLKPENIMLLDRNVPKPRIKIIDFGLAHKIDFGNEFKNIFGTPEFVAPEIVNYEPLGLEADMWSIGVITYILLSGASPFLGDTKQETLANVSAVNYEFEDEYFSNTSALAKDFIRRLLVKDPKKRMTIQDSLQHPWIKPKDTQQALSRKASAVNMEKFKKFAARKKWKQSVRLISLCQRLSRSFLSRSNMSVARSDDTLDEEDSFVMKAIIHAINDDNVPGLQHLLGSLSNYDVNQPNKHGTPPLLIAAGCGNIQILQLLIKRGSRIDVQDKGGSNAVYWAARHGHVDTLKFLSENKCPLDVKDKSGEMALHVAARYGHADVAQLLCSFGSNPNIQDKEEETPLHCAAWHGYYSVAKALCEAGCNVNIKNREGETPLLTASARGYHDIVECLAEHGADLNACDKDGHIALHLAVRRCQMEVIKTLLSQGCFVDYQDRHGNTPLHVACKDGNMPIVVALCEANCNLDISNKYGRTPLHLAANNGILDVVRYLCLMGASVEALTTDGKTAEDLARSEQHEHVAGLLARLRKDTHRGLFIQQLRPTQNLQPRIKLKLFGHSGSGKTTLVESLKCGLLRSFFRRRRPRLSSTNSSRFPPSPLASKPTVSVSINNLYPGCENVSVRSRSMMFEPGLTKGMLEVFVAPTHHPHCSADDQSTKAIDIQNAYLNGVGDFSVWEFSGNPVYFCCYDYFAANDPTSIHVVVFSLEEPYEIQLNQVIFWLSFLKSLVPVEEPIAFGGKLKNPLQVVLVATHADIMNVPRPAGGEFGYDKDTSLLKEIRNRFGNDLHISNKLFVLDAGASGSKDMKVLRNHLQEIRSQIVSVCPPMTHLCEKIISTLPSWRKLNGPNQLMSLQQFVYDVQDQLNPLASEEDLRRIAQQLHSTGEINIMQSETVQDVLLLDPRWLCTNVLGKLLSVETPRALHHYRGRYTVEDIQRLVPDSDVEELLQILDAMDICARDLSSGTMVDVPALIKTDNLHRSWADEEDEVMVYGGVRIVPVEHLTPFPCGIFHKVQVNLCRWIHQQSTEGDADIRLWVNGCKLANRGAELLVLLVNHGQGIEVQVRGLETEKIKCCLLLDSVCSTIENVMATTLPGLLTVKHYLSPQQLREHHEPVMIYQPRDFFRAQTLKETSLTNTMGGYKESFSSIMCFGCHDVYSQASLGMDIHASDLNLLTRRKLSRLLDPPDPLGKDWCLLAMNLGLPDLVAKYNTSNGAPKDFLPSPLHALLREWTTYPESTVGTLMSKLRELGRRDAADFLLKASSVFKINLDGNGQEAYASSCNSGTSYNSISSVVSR

| SMILES | inhibition [1] | inhibition [2] | inhibition [3] | inhibition [4] | inhibition [5] | inhibition [6] | inhibition [7] | inhibition [8] | inhibition [9] | inhibition [10] | inhibition [11] | inhibition [12] | inhibition [13] | inhibition [14] | inhibition [15] | inhibition [16] | inhibition [17] | inhibition [18] | inhibition [19] | inhibition [20] |
| --- | --- | --- | --- | --- | --- | --- | --- | --- | --- | --- | --- | --- | --- | --- | --- | --- | --- | --- | --- | --- |
| Cc1nnc(-c2cccc(-c3ccc(C(=O)NCC4CC4)cc3)c2)o1 | 6.03% | 1.25% | 4.29% | 2.92% | 2.7% | 5.72% | 6.73% | 4.06% | 6.5% | 4.12% | 7.47% | 1.79% | 2.85% | 0.44% | 6.34% | 4.66% | 6.32% | 2.35% | 6.05% | 0.64% |
| CC(C)c1ccc(-c2cc(-c3c[nH]nc3-c3ccccn3)ccn2)cc1 | -0.6% | 0.39% | -0.35% | 0.58% | -0.11% | 0.63% | 6.51% | 1.23% | 1.49% | -3.53% | 0.71% | -0.28% | 0.5% | 1.44% | 3.48% | 1.48% | 3.11% | 0.97% | 2.83% | -2.82% |
| CCS(=O)(=O)c1ccc(OC)c(Nc2ncc(-c3cccc(C(C)=O)c3)o2)c1 | 3.26% | -0.25% | -0.78% | 2.19% | 1.71% | 3% | 3.61% | 1.61% | 3.04% | 0.57% | 10.1% | 0.67% | 1.52% | 2.17% | 7.46% | 3.04% | 12.2% | 2.96% | 6.18% | -1.1% |
| CCn1c(-c2nonc2N)nc2cncc(C(=O)NCCNC)c21 | 0.19% | 1.52% | 1.62% | 2.34% | 1.53% | 3.52% | 3.94% | 1.84% | 14.9% | 1.81% | 16.6% | 2.2% | 7.71% | 15.2% | 61.2% | 2.94% | 6.9% | 0.78% | 13.4% | -0.85% |
| Fc1ccc(Nc2nccc(-c3c(-c4ccc(C(F)(F)F)cc4)nn4ncccc34)n2)cc1F | 4.85% | 1.36% | 0.53% | 1.35% | 0.53% | 1.82% | 4.65% | 3.43% | 4.46% | 3.28% | 3.91% | 1.29% | 2.56% | 1.38% | 3.78% | 2.72% | 2.85% | 0.89% | 2.32% | -0.1% |
| CS(=O)(=O)CCNCc1ccc(-c2ccc3ncnc(Nc4ccc(OCc5ccccc5)cc4)c3c2)o1 | 1.36% | 1.31% | 1.03% | 1.2% | 0.72% | 3.13% | 2.48% | 3.03% | 2.05% | 0.62% | -0.22% | 2.33% | 1.3% | 6.32% | 3.76% | 2.89% | 6.82% | 3.2% | 15.7% | -0.24% |
| COc1ccc(-c2nn3ncccc3c2-c2ccnc(Nc3ccc(F)c(F)c3)n2)cc1 | 6.8% | 1.7% | 0.5% | 2.31% | 2.82% | 16.8% | 32.5% | 4.53% | 8.38% | 4.11% | 10.5% | 1.45% | 1.84% | 3.07% | 4.64% | 2.98% | 6.32% | 2.16% | 6.26% | 0.52% |
| COc1c(C(N)=O)cc(-c2ccc(Cl)cc2)cc1-c1ccc(S(N)(=O)=O)cc1 | 0.56% | -5.08% | 2.52% | 2.42% | 3.46% | 5.57% | 8.63% | 0.41% | 1.61% | -0.24% | 2.07% | 0.45% | 1.37% | 6.28% | 14.6% | 3.66% | 11.2% | 2.02% | 5.44% | 1.8% |
| Fc1cccc(COc2ccc(Nc3ncncc3C#Cc3ccccc3)cc2Cl)c1 | 5.6% | 1.92% | -0.09% | 2.63% | 2.47% | 4.72% | 6.08% | 4.09% | 5.61% | 4.58% | 4.26% | 0.48% | 1.07% | 3.34% | 4.69% | 3.32% | 11.8% | 2.53% | 6.84% | 0.96% |
